What all share (test): DAPPL (digital affinity profiling via proximity ligation, sequencing); 10 mM Tris-HCl pH 7.5, 50 mM NaCl, 1 mM DTT, 4% glycerol, room temperature, 30 min; GST-TFs on glutathione beads, 16-mer random dsDNA library, 0.1% formaldehyde crosslink after washing; high values mean tight binding
One experiment addresses T1, FEV (Homo sapiens, UniProt Q99581 1-238).
T1 sequence: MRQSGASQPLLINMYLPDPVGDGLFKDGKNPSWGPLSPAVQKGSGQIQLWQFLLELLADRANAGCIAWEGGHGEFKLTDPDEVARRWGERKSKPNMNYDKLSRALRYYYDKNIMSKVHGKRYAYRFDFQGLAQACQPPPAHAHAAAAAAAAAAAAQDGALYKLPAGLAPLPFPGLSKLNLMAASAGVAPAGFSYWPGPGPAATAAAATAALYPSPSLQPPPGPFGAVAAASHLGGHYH
As to conditions: protein: recombinant; tags: N-terminal GST; dsDNA, one strand shown. The method in brief: (§1)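 Yeast served to express human transcription factors as GST fusions, which were then captured on glutathione beads and labelled with DNA barcodes. Pooled with a tag-only sample, they were incubated with 200 nmole of a 16-mer random double-stranded DNA library for 30 min at room temperature in Tris/NaCl/DTT/glycerol buffer, washed, crosslinked with 0.1% formaldehyde, ligated by proximity, amplified by PCR and sequenced. Dividing each hexamer's read frequency for a factor by its frequency for the tag-only sample gives the binding signal.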

Another experiment has as its target ETV5 (Homo sapiens, UniProt P41161 1-510). The following applies: protein: recombinant; tags: N-terminal GST; dsDNA, one strand shown. In short, it runs like this: as §1
Another experiment deals with HSF1 (Homo sapiens, UniProt Q00613 1-529). The following applies: protein: recombinant; tags: N-terminal GST; chain copies: 3; dsDNA, one strand shown. In short, it runs like this:
as §1

The target in the next experiment is T2, SPIC (Homo sapiens, UniProt Q8N5J4 1-248).
T2 sequence: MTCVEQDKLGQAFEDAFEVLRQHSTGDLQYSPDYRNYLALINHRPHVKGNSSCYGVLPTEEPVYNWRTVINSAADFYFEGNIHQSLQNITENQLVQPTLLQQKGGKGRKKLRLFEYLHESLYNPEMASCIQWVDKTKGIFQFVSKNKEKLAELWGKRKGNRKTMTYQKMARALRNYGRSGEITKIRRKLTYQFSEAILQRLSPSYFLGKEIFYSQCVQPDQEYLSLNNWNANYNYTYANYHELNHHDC
As to conditions: protein: recombinant; tags: N-terminal GST; dsDNA, one strand shown. The method in brief:
as §1

For another experiment, the target named is ELF4 (Homo sapiens, UniProt Q99607 1-663). As to conditions: protein: recombinant; tags: N-terminal GST; dsDNA, one strand shown. The method in brief: as §1
The next experiment has as its target T3, ELK4 (Homo sapiens, UniProt P28324-2 1-405).
T3 sequence: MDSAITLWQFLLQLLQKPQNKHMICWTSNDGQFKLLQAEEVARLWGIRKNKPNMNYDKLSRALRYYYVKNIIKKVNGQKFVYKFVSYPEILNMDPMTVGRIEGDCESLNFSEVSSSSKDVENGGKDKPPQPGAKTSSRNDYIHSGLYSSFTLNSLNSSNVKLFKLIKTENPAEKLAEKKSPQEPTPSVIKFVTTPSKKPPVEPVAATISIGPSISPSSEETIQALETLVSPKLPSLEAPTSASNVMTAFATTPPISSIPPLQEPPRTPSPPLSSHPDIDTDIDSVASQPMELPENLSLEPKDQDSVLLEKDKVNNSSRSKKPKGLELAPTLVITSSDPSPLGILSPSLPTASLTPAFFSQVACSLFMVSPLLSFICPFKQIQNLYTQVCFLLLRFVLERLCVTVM
As to conditions: protein: recombinant; tags: N-terminal GST; dsDNA, one strand shown. The method in brief: as §1

Another experiment has as its target T4, ETV2 (Homo sapiens, UniProt O00321 1-342).
T4 sequence: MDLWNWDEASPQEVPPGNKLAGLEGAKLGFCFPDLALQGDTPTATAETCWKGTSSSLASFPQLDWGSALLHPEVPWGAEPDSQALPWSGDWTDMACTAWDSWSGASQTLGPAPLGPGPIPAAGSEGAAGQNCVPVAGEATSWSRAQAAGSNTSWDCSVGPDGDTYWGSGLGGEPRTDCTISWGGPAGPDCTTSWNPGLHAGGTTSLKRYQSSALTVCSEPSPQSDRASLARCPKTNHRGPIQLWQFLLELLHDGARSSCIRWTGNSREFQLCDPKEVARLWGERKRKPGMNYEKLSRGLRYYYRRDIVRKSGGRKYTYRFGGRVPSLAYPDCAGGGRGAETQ
The following applies: protein: recombinant; tags: N-terminal GST; dsDNA, one strand shown. In short, it runs like this: as §1

In the next experiment the target is T5, ELF3 (Homo sapiens, UniProt P78545 1-371).
T5 sequence: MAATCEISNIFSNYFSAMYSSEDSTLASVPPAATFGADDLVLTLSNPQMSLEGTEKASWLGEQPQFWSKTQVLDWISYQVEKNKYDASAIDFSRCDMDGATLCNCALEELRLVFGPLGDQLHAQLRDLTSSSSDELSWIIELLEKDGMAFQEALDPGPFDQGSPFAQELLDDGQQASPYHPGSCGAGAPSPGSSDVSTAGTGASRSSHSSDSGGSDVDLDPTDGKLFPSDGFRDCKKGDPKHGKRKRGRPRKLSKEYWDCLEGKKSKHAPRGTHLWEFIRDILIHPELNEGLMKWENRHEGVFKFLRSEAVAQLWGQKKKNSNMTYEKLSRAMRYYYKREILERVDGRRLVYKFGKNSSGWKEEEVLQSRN
As to conditions: protein: recombinant; tags: N-terminal GST; dsDNA, one strand shown. In short, it runs like this: as §1

A further experiment has as its target CRX (Homo sapiens, UniProt O43186 1-299). The following applies: protein: recombinant; tags: N-terminal GST; dsDNA, one strand shown. In short, it runs like this:
as §1

For a further experiment, the target named is ETV1 (Homo sapiens, UniProt P50549 1-477). The following applies: protein: recombinant; tags: N-terminal GST; dsDNA, one strand shown. The method in brief:
as §1

In the next experiment the target is T6, ERF (Homo sapiens, UniProt P50548 1-548).
T6 sequence: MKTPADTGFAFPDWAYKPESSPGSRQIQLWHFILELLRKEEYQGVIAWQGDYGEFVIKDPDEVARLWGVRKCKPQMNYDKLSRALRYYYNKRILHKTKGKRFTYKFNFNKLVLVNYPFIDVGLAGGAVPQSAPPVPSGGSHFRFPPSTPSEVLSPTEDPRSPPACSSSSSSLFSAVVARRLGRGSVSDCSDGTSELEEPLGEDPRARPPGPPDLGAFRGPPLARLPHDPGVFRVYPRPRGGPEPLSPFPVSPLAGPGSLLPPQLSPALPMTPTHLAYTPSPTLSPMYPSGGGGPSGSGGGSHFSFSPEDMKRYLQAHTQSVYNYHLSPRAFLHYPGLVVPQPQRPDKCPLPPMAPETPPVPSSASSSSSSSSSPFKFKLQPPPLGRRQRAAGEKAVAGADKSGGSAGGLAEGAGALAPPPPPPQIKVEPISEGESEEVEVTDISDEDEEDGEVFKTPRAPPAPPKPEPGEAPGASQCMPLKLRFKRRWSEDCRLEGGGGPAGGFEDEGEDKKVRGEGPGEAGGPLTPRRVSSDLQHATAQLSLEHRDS
As to conditions: protein: recombinant; tags: N-terminal GST; dsDNA, one strand shown. In short, it runs like this: as §1

The target in a further experiment is T7, ETV3L (Homo sapiens, UniProt Q6ZN32 1-361).
T7 sequence: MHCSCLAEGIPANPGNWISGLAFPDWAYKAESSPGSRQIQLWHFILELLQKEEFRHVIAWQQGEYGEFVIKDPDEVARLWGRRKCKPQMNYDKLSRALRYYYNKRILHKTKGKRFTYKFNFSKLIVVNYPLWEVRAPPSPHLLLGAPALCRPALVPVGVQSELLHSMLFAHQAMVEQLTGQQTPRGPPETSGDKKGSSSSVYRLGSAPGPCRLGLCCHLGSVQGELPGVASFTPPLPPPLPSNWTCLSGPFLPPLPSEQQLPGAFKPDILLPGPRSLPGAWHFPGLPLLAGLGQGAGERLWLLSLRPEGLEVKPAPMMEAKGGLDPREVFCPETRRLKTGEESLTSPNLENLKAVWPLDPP
The following applies: protein: recombinant; tags: N-terminal GST; dsDNA, one strand shown. The method in brief:
as §1

In the next experiment the target is T8, ETS2 (Homo sapiens, UniProt P15036 1-469).
T8 sequence: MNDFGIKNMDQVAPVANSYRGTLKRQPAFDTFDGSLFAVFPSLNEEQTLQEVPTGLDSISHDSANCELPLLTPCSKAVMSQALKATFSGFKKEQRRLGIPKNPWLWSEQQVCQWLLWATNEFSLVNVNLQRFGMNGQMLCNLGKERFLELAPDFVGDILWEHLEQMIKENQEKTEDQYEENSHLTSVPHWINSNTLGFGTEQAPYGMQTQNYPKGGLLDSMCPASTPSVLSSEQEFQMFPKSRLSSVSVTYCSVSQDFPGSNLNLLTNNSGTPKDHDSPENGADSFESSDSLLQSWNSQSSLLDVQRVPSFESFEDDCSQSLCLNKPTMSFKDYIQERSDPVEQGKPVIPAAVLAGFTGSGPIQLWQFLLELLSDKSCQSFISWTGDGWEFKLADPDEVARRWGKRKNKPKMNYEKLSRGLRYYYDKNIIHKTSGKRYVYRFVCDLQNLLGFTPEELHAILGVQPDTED
The following applies: protein: recombinant; tags: N-terminal GST; dsDNA, one strand shown. The method in brief:
as §1

A further experiment has as its target T9, SPDEF (Homo sapiens, UniProt O95238 1-335).
T9 sequence: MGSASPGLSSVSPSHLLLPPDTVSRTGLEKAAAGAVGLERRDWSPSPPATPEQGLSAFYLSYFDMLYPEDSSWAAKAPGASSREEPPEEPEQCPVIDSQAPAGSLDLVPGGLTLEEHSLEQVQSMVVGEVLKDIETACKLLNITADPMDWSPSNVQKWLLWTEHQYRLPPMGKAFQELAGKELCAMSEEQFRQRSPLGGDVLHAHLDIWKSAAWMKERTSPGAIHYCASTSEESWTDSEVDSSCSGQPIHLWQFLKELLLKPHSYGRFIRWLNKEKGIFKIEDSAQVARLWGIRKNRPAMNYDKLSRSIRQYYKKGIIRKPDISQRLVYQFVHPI
As to conditions: protein: recombinant; tags: N-terminal GST; dsDNA, one strand shown. The method in brief:
as §1

Another experiment addresses T10, ETV7 (Homo sapiens, UniProt Q9Y603 1-341).
T10 sequence: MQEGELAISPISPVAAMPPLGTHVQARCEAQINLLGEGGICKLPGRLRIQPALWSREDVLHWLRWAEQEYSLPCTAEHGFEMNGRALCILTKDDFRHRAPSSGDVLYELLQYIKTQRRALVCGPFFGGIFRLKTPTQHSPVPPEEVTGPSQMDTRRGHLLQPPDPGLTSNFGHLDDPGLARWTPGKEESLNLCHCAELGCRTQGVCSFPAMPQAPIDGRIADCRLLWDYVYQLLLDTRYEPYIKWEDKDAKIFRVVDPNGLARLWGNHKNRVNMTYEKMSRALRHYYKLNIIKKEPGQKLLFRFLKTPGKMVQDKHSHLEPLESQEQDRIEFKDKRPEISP
As to conditions: protein: recombinant; tags: N-terminal GST; dsDNA, one strand shown. In short, it runs like this: as §1

In another experiment the target is T11, ELF5 (Homo sapiens, UniProt Q9UKW6-2 1-255).
T11 sequence: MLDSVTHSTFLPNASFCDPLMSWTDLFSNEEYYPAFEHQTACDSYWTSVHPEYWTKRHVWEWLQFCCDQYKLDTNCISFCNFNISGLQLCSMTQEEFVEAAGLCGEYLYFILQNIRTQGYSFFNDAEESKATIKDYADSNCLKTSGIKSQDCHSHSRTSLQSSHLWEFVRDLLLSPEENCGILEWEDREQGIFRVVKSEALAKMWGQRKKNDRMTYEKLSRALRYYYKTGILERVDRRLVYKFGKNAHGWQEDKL
As to conditions: protein: recombinant; tags: N-terminal GST; dsDNA, one strand shown. In short, it runs like this: as §1

The next experiment has as its target T12, ETV3 (Homo sapiens, UniProt P41162-2 1-143).
T12 sequence: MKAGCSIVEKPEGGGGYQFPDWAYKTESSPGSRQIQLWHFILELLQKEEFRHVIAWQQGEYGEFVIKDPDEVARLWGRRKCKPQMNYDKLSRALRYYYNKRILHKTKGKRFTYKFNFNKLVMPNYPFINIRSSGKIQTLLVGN
The following applies: protein: recombinant; tags: N-terminal GST; dsDNA, one strand shown. In short, it runs like this:
as §1

The next experiment deals with ETV6 (Homo sapiens, UniProt P41212 1-452). As to conditions: protein: recombinant; tags: N-terminal GST; dsDNA, one strand shown. The method in brief:
as §1

Sequence of ETV1 (P50549 whole entry): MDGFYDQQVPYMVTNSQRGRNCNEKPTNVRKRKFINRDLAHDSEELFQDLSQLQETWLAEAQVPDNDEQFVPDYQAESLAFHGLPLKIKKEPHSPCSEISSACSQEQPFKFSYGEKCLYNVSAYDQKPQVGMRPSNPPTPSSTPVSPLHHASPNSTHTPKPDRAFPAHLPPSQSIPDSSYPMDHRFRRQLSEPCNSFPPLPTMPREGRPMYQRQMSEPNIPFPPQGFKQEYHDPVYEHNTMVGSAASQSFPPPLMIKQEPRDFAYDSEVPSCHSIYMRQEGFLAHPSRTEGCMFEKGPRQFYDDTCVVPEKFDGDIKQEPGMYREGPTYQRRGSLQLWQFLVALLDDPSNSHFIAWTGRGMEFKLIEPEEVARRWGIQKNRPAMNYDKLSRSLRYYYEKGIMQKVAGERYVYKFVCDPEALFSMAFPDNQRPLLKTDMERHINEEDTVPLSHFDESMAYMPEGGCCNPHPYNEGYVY
Sequence of HSF1 (Q00613 whole entry): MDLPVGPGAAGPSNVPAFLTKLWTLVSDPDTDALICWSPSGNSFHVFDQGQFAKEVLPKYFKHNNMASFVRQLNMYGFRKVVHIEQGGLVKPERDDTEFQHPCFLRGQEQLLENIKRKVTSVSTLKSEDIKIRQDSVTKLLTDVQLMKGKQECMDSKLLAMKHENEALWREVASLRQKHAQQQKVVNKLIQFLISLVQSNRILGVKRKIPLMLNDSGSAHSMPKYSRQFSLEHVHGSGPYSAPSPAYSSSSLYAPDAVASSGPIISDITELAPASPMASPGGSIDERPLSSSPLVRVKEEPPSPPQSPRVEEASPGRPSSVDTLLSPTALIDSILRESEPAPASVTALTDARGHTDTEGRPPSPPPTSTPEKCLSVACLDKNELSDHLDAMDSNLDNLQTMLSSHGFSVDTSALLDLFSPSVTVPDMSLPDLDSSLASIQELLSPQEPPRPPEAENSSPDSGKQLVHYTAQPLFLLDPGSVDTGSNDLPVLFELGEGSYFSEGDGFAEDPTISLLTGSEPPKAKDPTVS
Sequence of ETV5 (P41161 whole entry): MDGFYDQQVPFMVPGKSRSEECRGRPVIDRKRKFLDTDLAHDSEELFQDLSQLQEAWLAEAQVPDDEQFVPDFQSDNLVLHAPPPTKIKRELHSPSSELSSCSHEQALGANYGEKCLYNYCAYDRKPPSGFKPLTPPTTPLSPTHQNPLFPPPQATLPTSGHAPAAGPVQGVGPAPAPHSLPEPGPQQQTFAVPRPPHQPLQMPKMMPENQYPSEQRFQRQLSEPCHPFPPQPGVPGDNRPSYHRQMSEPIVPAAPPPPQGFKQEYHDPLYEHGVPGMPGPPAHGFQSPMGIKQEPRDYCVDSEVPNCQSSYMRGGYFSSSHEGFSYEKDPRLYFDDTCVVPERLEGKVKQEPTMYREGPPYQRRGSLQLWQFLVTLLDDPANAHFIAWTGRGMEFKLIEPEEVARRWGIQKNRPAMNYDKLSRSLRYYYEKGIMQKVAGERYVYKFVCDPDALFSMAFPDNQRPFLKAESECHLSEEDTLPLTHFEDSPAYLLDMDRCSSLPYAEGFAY
Sequence of CRX (O43186 whole entry): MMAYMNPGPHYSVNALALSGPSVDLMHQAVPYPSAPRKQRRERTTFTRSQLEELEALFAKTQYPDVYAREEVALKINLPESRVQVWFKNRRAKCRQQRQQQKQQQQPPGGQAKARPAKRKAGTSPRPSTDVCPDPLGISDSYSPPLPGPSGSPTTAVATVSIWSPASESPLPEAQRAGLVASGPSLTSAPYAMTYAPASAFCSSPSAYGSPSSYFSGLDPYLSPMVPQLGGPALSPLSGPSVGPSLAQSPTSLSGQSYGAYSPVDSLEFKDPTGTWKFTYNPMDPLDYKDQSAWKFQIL
Sequence of ETV6 (P41212 whole entry): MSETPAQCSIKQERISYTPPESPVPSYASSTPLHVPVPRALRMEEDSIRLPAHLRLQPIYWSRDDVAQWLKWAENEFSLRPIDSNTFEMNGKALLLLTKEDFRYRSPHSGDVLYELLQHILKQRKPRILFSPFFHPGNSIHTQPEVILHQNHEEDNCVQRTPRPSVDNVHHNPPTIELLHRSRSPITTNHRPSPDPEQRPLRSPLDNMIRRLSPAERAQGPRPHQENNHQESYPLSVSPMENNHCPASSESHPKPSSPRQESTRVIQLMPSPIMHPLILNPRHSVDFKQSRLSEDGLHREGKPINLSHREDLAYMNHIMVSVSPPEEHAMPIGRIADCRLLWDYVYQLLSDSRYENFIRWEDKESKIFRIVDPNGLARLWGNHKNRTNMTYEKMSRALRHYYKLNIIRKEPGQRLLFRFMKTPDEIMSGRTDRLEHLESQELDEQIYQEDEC
Sequence of ELF4 (Q99607 whole entry): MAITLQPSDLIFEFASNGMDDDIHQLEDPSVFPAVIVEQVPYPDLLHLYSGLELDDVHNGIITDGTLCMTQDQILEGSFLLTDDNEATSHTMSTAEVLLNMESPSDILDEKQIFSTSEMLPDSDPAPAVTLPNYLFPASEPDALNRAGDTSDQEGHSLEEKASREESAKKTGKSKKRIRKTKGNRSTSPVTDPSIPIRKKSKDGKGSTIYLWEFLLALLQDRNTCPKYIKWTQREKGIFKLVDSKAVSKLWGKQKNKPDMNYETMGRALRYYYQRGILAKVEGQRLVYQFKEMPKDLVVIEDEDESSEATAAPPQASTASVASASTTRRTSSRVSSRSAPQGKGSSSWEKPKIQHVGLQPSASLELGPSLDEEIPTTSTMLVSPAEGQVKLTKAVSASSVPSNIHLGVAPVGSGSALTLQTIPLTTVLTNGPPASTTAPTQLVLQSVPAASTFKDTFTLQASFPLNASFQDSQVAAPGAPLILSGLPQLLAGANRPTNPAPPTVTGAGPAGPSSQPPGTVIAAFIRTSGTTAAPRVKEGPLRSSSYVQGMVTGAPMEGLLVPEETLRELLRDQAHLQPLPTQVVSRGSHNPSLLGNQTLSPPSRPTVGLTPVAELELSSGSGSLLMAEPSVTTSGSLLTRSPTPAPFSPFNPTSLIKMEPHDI

Consider ATACAC, for which the binding signal in the experiment with FEV was 1.24 fold enrichment (6-mer frequency, TF over GST control); in the experiment with ETV5, 1.22 fold enrichment (6-mer frequency, TF over GST control); with HSF1, 1.01 fold enrichment (6-mer frequency, TF over GST control); with SPIC it was 1.22 fold enrichment (6-mer frequency, TF over GST control); in the experiment with ELF4, 1.24 fold enrichment (6-mer frequency, TF over GST control); in the experiment with ELK4 it was 1.25 fold enrichment (6-mer frequency, TF over GST control). In addition, the binding signal with ETV2 is 1.24 fold enrichment (6-mer frequency, TF over GST control); with ELF3, 1.16 fold enrichment (6-mer frequency, TF over GST control); in the experiment with CRX it was 1.04 fold enrichment (6-mer frequency, TF over GST control); with ETV1, 1.31 fold enrichment (6-mer frequency, TF over GST control); in the experiment with ERF it was 1.32 fold enrichment (6-mer frequency, TF over GST control); with ETV3L it was 1.18 fold enrichment (6-mer frequency, TF over GST control). Moreover, the binding signal with ETS2 was 1.16 fold enrichment (6-mer frequency, TF over GST control); in the experiment with SPDEF, 1.28 fold enrichment (6-mer frequency, TF over GST control); with ETV7, 1.21 fold enrichment (6-mer frequency, TF over GST control); with ELF5, 1.15 fold enrichment (6-mer frequency, TF over GST control); in the experiment with ETV3 it was 1.17 fold enrichment (6-mer frequency, TF over GST control); with ETV6 it was 1.12 fold enrichment (6-mer frequency, TF over GST control).

The values above are taken from paper PMC7862700, “An all-to-all approach to the identification of sequence-specific readers for epigenetic DNA modifications on cytosine”.
